# This is part of a sample that, as a whole, favours compounds with a hit. Of some 79,000 tested, about 15% had one in any assay. Unmarked numbers belong to inactive results. No stated cut-off is given here; in the data, active means growth inhibition above about 70%; inactive means the rest. Where a SMILES comes first, the peptide text is derived from it.
# Experiment: NCI Yeast Anticancer Drug Screen. Data for the sgs1 mgt1 strain (AID 161);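 further: 0% = growth of cultures given vehicle only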
# Settings: S. cerevisiae sgs1 mgt1 strain, at 50.0 µM, stronger effect = higher value
# How it was run: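 Read-out: growth inhibition vs vehicle controls. Cells: mutant yeast strain deficient in DNA damage repair.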
row,SMILES,growth inhibition [%]
1,CC(C)CC(NC(=O)C(NC(=O)C(N)C(C)O)C(C)C)C(=O)O (stereo not drawn) (H-Thr-Val-Leu-OH; configuration not given here),3.5
2,CCOc1cc[n+](C)c2ccc(C)cc12,11.3
3,Nc1ncnc(N)c1NC(=O)CCCCc1ccccc1,-13.2
4,CCN(CC)CCN(CC)CCN(CC)CC,-1.75
5,O=C1NN(c2ccccc2)C(=O)C2C3c4ccccc4C(c4ccccc43)C12 (stereo unspecified),0.7
6,Cn1c2c(c3ccccc31)C(=O)CC2(C)C,-2.35
7,CCCCCCCC(=O)Nc1ccc(-n2c(=O)cc(C)n2C)cc1,12.2
8,O=C(NC/C=C/Br)NC1CCNc2ccccc21 (stereo unspecified),22.1
9,CC(C)/C=C1\CCC(CN(C)C)C1=O (stereo unspecified),68.8
10,CCOC(=O)CNc1nc(Cl)nc(NCC(=O)OCC)n1,-0.05
11,Cc1c(F)c(F)c(-c2c(F)c(F)c(C)c(F)c2F)c(F)c1F,-17.3
12,O=C(O)c1ccnc2c(S(=O)(=O)O)cccc12,-0.95
13,O=C(NC(Cc1c[nH]c2ccccc12)C(=O)O)C(=O)c1c[nH]c2ccccc12 (stereo unspecified),27.5
14,O=C(O)c1ccc(Nc2nc3ccccc3nc2-c2cccs2)cc1,5.95
15,COc1ccc(-c2cc(-c3cc(-c4ccc(OC)cc4)on3)no2)cc1,-26
16,CC1OC(OCC2COC(O)(Oc3c(-c4ccc(O)c(O)c4)oc4cc(O)cc(O)c4c3=O)C(O)C2O)C(O)C(O)C1O (stereo unspecified),-15.8
